According to PubChem BioAssay (NCATS):
Records with an inconclusive call do not appear. Activity calls are given as the source filed them. Unless noted, calls follow the shape of the dose curve; as a rule, active = well fitted curve in the direction sought with a large enough effect; inconclusive = small, poorly fitted or top-dose-only effect, or another doubt; inactive = no such curve, though single readings can be large; an effect the other way counts as inactive or inconclusive.

Key:
[1] = Quantitative high throughput screen for delayed death inhibitors of the malarial parasite plastid, 48 hour incubation (AID 488752); also: nearly all actives have a fitted effect of over 65% in size; also: potency is read from the fitted curve at half-maximal effect
Method in brief: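 Luciferase-expressing P. falciparum in RBCs, 2% Hct, 0.1% parasitemia final; RPMI 1640 + 0.5% Albumax; 48 h, 37 C, 5% CO2; luminescence readout, signal drop = growth inhibition.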

[2] = molecular target: Thyrotropin receptor (Homo sapiens) (UniProt P16473); test: qHTS Assay for Antagonists of the Thyroid Stimulating Hormone Receptor (AID 488980); also: series mostly up to about 58 µM; 0% is about no effect
Method in brief: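 Inhibition of cAMP raised by EC80 TSH (4 nM final) was read by HTRF, with lysate cAMP competing against cAMP-d2 for cryptate antibody after 30 min at room temperature. The cells were transfected HEK293 held in phosphodiesterase inhibitor RO 20-1724 at 70 uM.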

[3] = molecular target: Galactokinase (Homo sapiens) (UniProt P51570); test: qHTS Validation Assay for Inhibitors of Human Galactokinase (GALK) (AID 493189); also: 0% is about no effect
Method in brief: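 Inhibition was measured as remaining ATP, detected by luciferase luminescence after a 1 h room-temperature reaction. Final conditions: 5 nM GALK, 100 uM galactose, 35 uM ATP, pH 8.0 HEPES buffer.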

[4] = molecular target: Thioredoxin reductase 1, cytoplasmic (Rattus norvegicus) (UniProt O89049); test: qHTS Assay for Substrates of Mammalian Selenoprotein Thioredoxin Reductase 1 (TrxR1) (AID 488772);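 also: series mostly up to about 57 µM; 0% is about no effect; a drop in NADPH fluorescence below the no-compound background marks a TrxR1 substrate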
Method in brief: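 In this dual-purpose format, potential substrates are identified from the first fluorescence read after selenite addition, not from the 8-minute delta. Rat enzyme is preincubated with NADPH and then with compound at ~22 deg C.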

[5] = molecular target: Thioredoxin reductase 1, cytoplasmic (Rattus norvegicus) (UniProt O89049); test: qHTS Assay for Inhibitors of Mammalian Selenoprotein Thioredoxin Reductase 1 (TrxR1) (AID 488773); settings: Potency: inhibition; also: nearly all actives have a fitted effect of over 40% in size; also: potency is read from the fitted curve at half-maximal effect
Method in brief: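 Inhibition is scored from the loss of NADPH fluorescence between first and last reads of an 8-min kinetic run. Selenite (400 uM) was the substrate, added after 15 min compound preincubation at room temperature.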

[6] = molecular target: Flap endonuclease 1 (Homo sapiens) (UniProt P39748); test: qHTS Validation Assay for the Inhibitors of Human Flap endonuclease 1 (FEN1) (AID 488816); also: % is scaled to controls: 0 for no effect and ±100 for the full control effect
Method in brief: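 Enzyme reagent 10 nM; cpds pinned; 15 min RT preinc.; substrate 50 nM final; reads t=0 and 15 min; no-enzyme buffer wells as neg. control; normalized data, 4-parameter Hill fit.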

[7] = molecular target: M-phase phosphoprotein 8 (Homo sapiens) (UniProt Q99549); test: qHTS Validation Assay for Inhibitors for MPP8 Chromodomain Interactions with Methylated Histone Tails (AID 488949); also: nearly all actives have a fitted effect of over 55% in size; also: potency is read from the fitted curve at half-maximal effect
Method in brief: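 AlphaScreen proximity signal from streptavidin donor and Ni-chelate acceptor beads (10 ug/mL each) reported binding of MPP8 to trimethyl-K9 H3(1-18) peptide, both at 50 nM. The complex formed 30 min before a 30 min compound exposure at room temperature, in PBS pH 7.4.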

[8] = molecular target: Chromobox protein homolog 1 (Homo sapiens) (UniProt P83916); test: qHTS Validation Assay for Inhibitors of HP1-beta Chromodomain Interactions with Methylated Histone Tails (AID 488953); also: nearly all actives have a fitted effect of over 50% in size; also: potency is read from the fitted curve at half-maximal effect
Method in brief: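 AlphaScreen proximity readout: streptavidin donor and Ni-chelate acceptor beads, 10 ug/mL final, 30 min dark, RT. Complex of 50 nM HP1-beta and 50 nM b-H3(1-18)K9me3 formed 30 min, then compound-treated 30 min; PBS pH 7.4/0.01% Tween-20.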

[9] = molecular target: D(1A) dopamine receptor (Homo sapiens) (UniProt P21728); test: HTS Assay for Allosteric Agonists of the Human D1 Dopamine Receptor: Primary Screen for Potentiators (AID 488982); also: 0% is about no effect
Method in brief: (§1)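 Tetracycline-induced HEK293 Trex D1 cells with forced coupling to calcium, loaded with no-wash calcium dye; kinetic fluorescence read 180 s after compound addition for agonism, then a further 180 s after an EC20 dopamine challenge for potentiation.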

[10] = Validation screen for small molecules that induce genotoxicity in human embryonic kidney (HEK293T) cells expressing luciferase-tagged ELG1 (AID 493106); also: 0% is about no effect
Method in brief: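 qHTS format; 2,000 HEK293T ELG1-luc cells/well; 23 nL compound via pin tool; 16 hr, 37 °C/5% CO2; ONE-Glo, 30 min RT; luminescence read.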

[11] = molecular target: ATPase family AAA domain-containing protein 5 (Homo sapiens) (UniProt Q96QE3); test: Validation screen for small molecules that inhibit ELG1-dependent DNA repair in human embryonic kidney (HEK293T) cells expressing luciferase-tagged ELG1 (AID 493107); also: nearly all actives have a fitted effect of over 70% in size; also: potency is read from the fitted curve at half-maximal effect
Method in brief: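 ELG1-luciferase HEK293T reporter; 5-fluorouridine + compound/DMSO, 16 hr, 37 °C, 5% CO2; ONE-Glo 30 min RT; luminescence read, qHTS format.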

[12] = Nrf2 qHTS screen for inhibitors: Validation (AID 493153; active = well fitted inhibition curve with a large enough effect in the main read-out, with a control signal flat, not every such curve was filed as active); settings: Potency: luciferase luminescence; viability change: measured here: cytotoxicity max response
Method in brief: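 Concentration-response test in A549 ARE_Fluc reporter cells (5% FBS OPTI-MEM), compound exposure 18-24 h at 37°C, 5% CO2. Cell viability measured first by CellTiter-Fluor fluorescence; ARE-driven luciferase luminescence then measured as Nrf2 activity.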

[13] = qHTS for Inhibitors of Cell Surface uPA Generation: Validation Assay (AID 493164);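 also: RAW 264.7 macrophage cells exposed to compound for 18 h; 0% is about no effect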
Method in brief: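 Compounds are titrated over seven points (2.45 nM–38.3 uM final) onto pre-plated RAW 264.7 cells and incubated for 18 h. Retained intracellular ATP, measured with ATP-Lite, indicates blocked lethal factor entry.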

[14] = molecular target: Methanococcus maripaludis chaperonin (MmCpn) (UniProt Q6LX38); test: High-Throughput Screening for Modulators of Cytosolic Chaperonin Activity: MmCpn Primary Screen (AID 488978);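 also: 50 nM MmCpn enzyme hydrolysing 30 µM ATP at 37 °C; 0% is about no effect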
Method in brief: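 ATPase activity of 50 nM MmCpn was assayed with 30 uM ATP, 10 minutes at 37C, after a 5 min compound preincubation at room temperature. ADP production was read as HTRF emission at 590 and 665 nm.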

[15] = molecular target: D(1A) dopamine receptor (Homo sapiens) (UniProt P21728); test: HTS Assay for Allosteric Agonists of the Human D1 Dopamine Receptor: Primary Screen for Agonists (AID 488981); also: potency is read from the fitted curve at half-maximal effect; as to activation: 0% is about no effect
Method in brief: as §1

[16] = molecular target: D(1A) dopamine receptor (Homo sapiens) (UniProt P21728); test: HTS Assay for Allosteric Agonists of the Human D1 Dopamine Receptor: Primary Screen for Antagonists (AID 488983);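 also: calcium flux response to an EC80 dopamine challenge measured with no-wash dye; nearly all actives have a fitted effect of over 65% in size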; also: potency is read from the fitted curve at half-maximal effect
Method in brief: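 Calcium flux readout, no-wash dye, inducible HEK293 T-REx D1 line (force-coupled). Compound added after 10 s baseline, 180 s kinetic read; then dopamine at EC80, further 180 s read.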

[17] = molecular target: Transient receptor potential cation channel subfamily V member 1 (Homo sapiens) (UniProt Q8NER1); test: HTS Assay for Compounds that Act as Enhancers of the Vanilloid Receptor 1 (AID 488979); also: 0% is about no effect
Method in brief: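 TRPV1 cells loaded with Fluo-8 calcium dye; compound added and Ca2+ signal (ex 480/em 520 nm) followed 3 min, then capsaicin at EC20 added and read 2 more min to detect enhancement.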

[18] = molecular target: ATP-dependent 6-phosphofructokinase (Trypanosoma brucei brucei) (UniProt O15648); test: qHTS Assay to Find Inhibitors of T. brucei phosphofructokinase: hit validation (AID 492961);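 also: luminescence reports ADP formed as PFK phosphorylates fructose-6-phosphate with ATP; series mostly up to about 51 µM; % is scaled to controls: 0 for no effect and ±100 for the full control effect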
Method in brief: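 Compounds titrated; %activity normalized to 0x and 1x enzyme controls, curve-fitted. Readout: ADP-Glo luminescence after 45 min room-temperature reaction of 1.25 nM PFK, 0.1 mM ATP, 0.5 mM F6P, pH 8.0.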

[19] = molecular target: Thyrotropin-releasing hormone receptor (Homo sapiens) (UniProt P34981); test: qHTS for Small Molecule Agonists and Allosteric Enhancers of Human TRH Receptor: Validation Screen for Agonists (AID 493127;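 active = calcium activation more than 3 SD above the typical response in the agonist read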;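 also: intracellular calcium rise by fluo-8 fluorescence before TRH EC20 addition; 0% is about no effect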); settings: TRH receptor agonist cell assay; at 2 µM; stronger effect = higher value
Method in brief: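 Read-out: intracellular calcium release measured kinetically by FDSS (fluo-8, ex 480/em 530 nm), 1 reading/s after a 10-cycle baseline. TRHR cells, 2000/well, cultured 18 h at 33.5C, dye-loaded at room temp. Compound-evoked positive calcium signal flags agonists.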

Chain of Chromobox protein homolog 1 (Homo sapiens) (P83916 whole entry, looked up): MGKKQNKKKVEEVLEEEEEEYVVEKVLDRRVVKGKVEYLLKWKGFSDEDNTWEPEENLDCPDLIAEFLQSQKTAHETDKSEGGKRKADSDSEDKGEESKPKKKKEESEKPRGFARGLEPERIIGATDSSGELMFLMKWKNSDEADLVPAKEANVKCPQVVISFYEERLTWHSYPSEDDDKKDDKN
Chain of Flap endonuclease 1 (Homo sapiens) (P39748 whole entry, looked up): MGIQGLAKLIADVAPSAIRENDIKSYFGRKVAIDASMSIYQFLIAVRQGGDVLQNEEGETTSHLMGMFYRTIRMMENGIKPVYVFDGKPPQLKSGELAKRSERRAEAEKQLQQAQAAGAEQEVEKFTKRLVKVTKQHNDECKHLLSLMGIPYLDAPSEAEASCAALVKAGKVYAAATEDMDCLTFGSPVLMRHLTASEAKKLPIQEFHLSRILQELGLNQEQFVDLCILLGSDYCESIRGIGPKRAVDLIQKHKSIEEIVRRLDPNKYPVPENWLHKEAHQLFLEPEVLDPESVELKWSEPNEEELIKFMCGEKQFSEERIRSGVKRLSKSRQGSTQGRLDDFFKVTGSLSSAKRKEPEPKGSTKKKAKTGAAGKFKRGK
Chain of ATPase family AAA domain-containing protein 5 (Homo sapiens) (Q96QE3 whole entry, looked up, the tested form may be a part): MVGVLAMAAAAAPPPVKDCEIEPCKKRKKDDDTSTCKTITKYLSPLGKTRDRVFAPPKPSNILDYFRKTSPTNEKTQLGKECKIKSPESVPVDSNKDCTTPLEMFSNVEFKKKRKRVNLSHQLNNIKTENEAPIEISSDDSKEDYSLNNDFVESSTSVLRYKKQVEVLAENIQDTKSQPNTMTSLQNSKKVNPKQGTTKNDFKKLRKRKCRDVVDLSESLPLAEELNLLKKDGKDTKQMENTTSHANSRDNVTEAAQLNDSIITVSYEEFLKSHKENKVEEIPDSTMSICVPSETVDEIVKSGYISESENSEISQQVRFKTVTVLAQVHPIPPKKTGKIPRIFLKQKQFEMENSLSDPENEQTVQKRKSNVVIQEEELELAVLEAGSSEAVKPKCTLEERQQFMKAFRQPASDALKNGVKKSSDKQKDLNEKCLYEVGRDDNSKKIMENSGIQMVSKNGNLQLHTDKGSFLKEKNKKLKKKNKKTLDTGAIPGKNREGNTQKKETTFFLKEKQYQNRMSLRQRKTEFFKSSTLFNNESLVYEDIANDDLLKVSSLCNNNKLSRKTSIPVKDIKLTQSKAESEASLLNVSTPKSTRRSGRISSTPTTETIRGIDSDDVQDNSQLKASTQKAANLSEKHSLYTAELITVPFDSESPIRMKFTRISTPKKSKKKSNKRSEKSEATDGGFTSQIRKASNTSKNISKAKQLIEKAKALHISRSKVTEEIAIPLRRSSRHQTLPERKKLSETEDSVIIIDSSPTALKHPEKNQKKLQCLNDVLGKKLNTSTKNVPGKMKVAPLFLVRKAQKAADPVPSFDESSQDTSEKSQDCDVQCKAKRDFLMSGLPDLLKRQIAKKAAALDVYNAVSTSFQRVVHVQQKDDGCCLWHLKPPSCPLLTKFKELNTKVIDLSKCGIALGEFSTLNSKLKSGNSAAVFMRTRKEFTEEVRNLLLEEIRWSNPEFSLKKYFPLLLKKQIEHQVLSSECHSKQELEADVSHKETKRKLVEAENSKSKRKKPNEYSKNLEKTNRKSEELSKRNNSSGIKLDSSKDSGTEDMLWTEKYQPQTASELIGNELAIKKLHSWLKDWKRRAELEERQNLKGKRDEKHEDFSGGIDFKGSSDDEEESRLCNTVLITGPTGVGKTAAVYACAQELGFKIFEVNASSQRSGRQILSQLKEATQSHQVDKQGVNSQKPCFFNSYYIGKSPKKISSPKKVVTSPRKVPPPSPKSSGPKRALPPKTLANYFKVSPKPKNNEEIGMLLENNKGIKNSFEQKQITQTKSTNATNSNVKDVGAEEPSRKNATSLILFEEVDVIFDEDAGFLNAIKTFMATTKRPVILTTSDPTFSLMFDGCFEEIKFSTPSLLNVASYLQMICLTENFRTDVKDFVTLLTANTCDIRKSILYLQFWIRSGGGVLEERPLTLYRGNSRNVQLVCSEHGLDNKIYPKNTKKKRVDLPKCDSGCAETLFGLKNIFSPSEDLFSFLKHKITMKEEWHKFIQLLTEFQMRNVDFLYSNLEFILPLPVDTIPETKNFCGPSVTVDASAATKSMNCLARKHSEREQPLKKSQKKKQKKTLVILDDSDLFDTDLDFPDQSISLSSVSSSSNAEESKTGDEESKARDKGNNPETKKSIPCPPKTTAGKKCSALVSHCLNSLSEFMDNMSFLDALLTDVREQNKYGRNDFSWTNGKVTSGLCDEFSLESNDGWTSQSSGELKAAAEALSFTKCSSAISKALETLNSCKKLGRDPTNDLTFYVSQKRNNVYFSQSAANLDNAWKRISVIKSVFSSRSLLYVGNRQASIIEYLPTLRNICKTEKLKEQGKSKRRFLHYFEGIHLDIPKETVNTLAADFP
Chain of Thioredoxin reductase 1, cytoplasmic (Rattus norvegicus) (O89049 whole entry, looked up): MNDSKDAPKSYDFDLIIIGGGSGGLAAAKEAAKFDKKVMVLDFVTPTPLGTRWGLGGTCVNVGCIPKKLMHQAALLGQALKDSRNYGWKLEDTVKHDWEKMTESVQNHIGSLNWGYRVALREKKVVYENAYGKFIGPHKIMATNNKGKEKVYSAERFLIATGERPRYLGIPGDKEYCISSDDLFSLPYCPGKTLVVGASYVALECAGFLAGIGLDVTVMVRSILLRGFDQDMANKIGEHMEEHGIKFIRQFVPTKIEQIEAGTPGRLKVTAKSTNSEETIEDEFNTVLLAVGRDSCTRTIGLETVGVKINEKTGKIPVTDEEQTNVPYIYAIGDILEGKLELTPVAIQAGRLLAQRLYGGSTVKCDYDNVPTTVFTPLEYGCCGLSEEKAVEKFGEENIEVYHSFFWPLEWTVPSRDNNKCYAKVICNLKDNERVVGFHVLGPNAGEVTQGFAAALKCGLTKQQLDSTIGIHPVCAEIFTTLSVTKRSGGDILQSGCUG
Chain of M-phase phosphoprotein 8 (Homo sapiens) (Q99549 whole entry, looked up): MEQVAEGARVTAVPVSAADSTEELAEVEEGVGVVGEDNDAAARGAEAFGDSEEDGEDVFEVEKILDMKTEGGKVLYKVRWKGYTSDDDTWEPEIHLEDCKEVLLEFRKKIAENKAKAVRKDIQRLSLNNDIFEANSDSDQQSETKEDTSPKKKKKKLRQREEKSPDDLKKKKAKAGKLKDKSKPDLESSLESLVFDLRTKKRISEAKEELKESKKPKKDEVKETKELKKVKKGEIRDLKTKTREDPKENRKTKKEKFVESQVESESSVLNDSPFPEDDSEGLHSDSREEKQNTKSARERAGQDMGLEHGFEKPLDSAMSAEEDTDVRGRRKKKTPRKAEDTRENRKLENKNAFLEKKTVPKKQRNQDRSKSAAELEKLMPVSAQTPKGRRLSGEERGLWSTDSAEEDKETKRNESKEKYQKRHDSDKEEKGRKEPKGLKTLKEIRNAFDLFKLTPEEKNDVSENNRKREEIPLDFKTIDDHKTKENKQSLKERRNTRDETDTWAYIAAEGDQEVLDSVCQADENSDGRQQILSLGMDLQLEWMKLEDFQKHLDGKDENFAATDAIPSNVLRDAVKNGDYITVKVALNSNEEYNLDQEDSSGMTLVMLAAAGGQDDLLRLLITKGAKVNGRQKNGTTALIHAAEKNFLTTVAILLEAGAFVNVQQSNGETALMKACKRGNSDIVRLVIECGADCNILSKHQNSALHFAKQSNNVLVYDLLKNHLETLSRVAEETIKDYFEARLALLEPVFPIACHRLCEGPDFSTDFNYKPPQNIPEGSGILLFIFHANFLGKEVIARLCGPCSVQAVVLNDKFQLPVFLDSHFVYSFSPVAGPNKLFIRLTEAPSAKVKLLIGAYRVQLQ
Chain of Galactokinase (Homo sapiens) (P51570 whole entry, looked up): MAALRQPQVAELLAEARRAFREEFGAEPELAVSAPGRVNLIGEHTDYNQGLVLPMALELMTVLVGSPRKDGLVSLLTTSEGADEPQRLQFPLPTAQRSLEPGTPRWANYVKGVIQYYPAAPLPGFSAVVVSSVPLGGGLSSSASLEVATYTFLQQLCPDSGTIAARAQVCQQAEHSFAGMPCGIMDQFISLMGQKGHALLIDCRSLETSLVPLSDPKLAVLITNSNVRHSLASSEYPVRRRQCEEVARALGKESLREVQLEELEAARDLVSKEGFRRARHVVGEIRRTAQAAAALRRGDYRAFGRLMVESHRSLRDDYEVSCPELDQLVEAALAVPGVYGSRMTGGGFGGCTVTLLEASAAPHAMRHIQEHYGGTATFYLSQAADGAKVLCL
Chain of D(1A) dopamine receptor (Homo sapiens) (P21728 whole entry, looked up): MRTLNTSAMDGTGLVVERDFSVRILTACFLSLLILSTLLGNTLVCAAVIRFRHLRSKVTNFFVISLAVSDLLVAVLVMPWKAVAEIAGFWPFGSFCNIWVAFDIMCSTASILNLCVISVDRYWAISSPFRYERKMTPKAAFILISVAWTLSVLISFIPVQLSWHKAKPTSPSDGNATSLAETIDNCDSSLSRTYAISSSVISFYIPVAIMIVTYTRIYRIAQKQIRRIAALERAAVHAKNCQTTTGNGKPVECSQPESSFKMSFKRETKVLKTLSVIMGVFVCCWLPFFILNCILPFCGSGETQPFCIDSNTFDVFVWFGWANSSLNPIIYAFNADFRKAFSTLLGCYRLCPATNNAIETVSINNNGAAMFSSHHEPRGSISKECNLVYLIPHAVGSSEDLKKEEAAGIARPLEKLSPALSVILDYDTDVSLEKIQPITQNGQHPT
Chain of Thyrotropin-releasing hormone receptor (Homo sapiens) (P34981 whole entry, looked up): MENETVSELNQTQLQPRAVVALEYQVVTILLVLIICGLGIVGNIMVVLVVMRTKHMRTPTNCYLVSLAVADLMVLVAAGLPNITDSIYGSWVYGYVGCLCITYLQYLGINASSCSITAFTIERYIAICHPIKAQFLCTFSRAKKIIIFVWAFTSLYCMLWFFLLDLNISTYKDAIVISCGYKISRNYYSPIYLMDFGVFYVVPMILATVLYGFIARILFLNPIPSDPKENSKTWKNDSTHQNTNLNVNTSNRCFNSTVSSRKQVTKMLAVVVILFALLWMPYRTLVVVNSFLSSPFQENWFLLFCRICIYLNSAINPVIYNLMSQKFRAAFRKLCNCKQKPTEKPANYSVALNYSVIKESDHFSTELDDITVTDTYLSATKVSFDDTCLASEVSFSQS

CC[C@@H](C)[C@H]1O[C@]2(CC[C@@H]1C)C[C@@H]1C[C@@H](C/C=C(\C)[C@@H](O[C@H]3C[C@H](OC)[C@@H](O[C@H]4C[C@H](OC)[C@@H](O)[C@H](C)O4)[C@H](C)O3)[C@@H](C)/C=C/C=C3\CO[C@@H]4[C@H](O)C(C)=C[C@@H](C(=O)O1)[C@]34O)O2
inactive: outcome [2] | Potency [3]
active: Potency [1] 1.65 µM

COc1ccc2c(c1)CCC1C2CC[C@@]2(C)C1CC[C@@H]2NCCCCCCN1C(=O)CCC1=O (stereo partly drawn)
active: Potency [11] 25.9 µM
inactive: Potency [4] | Potency [5] | Potency [6] | Potency [7] | Potency [8] | Potency [9] | Potency [10] | Potency [12] | outcome [13]
2.91%: viability change [12]

NC[C@H]1O[C@@H](n2cnc3c(N)ncnc32)[C@H](O)[C@@H]1O
inactive: Potency [4] | Potency [5] | Potency [6] | Potency [7] | Potency [8] | outcome [14] | Potency [15] | Potency [16] | Potency [10] | Potency [11] | Potency [12] | outcome [13]
9.27%: viability change [12]

N.N.O=C(O)C1(C(=O)O)CCC1.[Pt]
active: Potency [7] 31.6 µM
inactive: Potency [1] | outcome [17] | outcome [2] | Potency [3]

O=c1[nH]c2ccccc2n1CCCN1CCN(C(c2ccccc2)c2ccccc2)CC1
inactive: Potency [1] | outcome [17] | outcome [2] | outcome [18] | Potency [3]

CN1CCc2cc(O)c(O)cc2C(c2ccccc2)C1 (stereo not drawn)
-7.53%: viability change [12]
inactive: Potency [4] | Potency [5] | Potency [6] | Potency [7] | Potency [8] | outcome [17] | outcome [2] | Potency [15] | Potency [9] | Potency [10] | Potency [12] | outcome [13] | Potency [3]

C[C@@H](CN1CCC(Cc2ccccc2)CC1)[C@@H](O)c1ccc(O)cc1
inactive: Potency [4] | Potency [5] | Potency [6] | Potency [7] | Potency [8] | outcome [14] | outcome [17] | outcome [2] | Potency [15] | Potency [9] | Potency [10] | Potency [11] | activation [19] 2.75% | Potency [12] | outcome [13] | Potency [3]
8.45%: viability change [12]
active: Potency [16] 14.1 µM

NC(=S)c1ccc[n+]([C@@H]2O[C@@H](COP(=O)([O-])OP(=O)(O)OC[C@H]3O[C@@H](n4cnc5c(N)ncnc54)[C@H](OP(=O)(O)O)[C@@H]3O)C(O)C2O)c1 (stereo partly drawn)
inactive: Potency [4] | Potency [5] | Potency [6] | Potency [7] | Potency [9] | Potency [16] | Potency [10] | Potency [11] | Potency [12] | outcome [13]
active: Potency [8] 89.1 µM
-6.67%: viability change [12]

CCCCC#Cc1nc(NC)c2ncn([C@@H]3O[C@H](CO)[C@@H](O)[C@H]3O)c2n1
2.21%: viability change [12]
inactive: Potency [4] | Potency [5] | Potency [6] | Potency [7] | Potency [8] | Potency [15] | Potency [9] | Potency [16] | Potency [12] | outcome [13]

COc1cc(SC)ccc1C(=O)N1CCC(Cc2ccccc2)CC1
inactive: Potency [4] | Potency [5] | Potency [6] | Potency [7] | Potency [8] | Potency [15] | Potency [9] | Potency [16] | Potency [10] | Potency [12] | outcome [13]
1.59%: viability change [12]

NCC1OC(O[C@H]2[C@H](O)[C@@H](OC3C(O)C(N)CC(N)C3OC3OC(CO)C(O)C(O)C3N)O[C@@H]2CO)C(N)C(O)C1O (stereo partly drawn)
inactive: Potency [4] | Potency [5] | Potency [6] | Potency [7] | Potency [8] | outcome [14] | Potency [15] | Potency [9] | Potency [16] | Potency [10] | Potency [11] | Potency [12] | outcome [13]
1.58%: viability change [12]

CN1C2CCC1CC(OC(=O)C(O)c1ccccc1)C2 (stereo not drawn)
inactive: Potency [1] | Potency [5] | Potency [7] | Potency [8] | outcome [14] | outcome [17] | outcome [2] | Potency [15] | Potency [9] | Potency [16] | Potency [10] | Potency [11] | Potency [12] | outcome [13] | Potency [3]
-17.3%: viability change [12]

CCCC1(C)C(C#N)(C#N)C1(C#N)C#N
inactive: Potency [4] | Potency [6] | Potency [7] | Potency [8] | outcome [14] | Potency [15] | Potency [9] | Potency [16] | outcome [13]
active: Potency [5] 10.6 µM

O=C1NC(=O)/C(=C/c2ccc3nccnc3c2)S1
inactive: Potency [4] | Potency [5] | Potency [6] | Potency [7] | Potency [8] | outcome [14] | Potency [15] | Potency [9] | Potency [16] | outcome [13]

Nc1ncnc2c1ncn2[C@@H]1O[C@H](COP(=O)(O)OP(=O)(O)OP(=O)(O)OP(=O)(O)OC[C@@H]2O[C@H](n3cnc4c(N)ncnc43)[C@@H](O)[C@H]2O)[C@@H](O)[C@H]1O
2.98%: viability change [12]
inactive: Potency [4] | Potency [5] | Potency [6] | Potency [7] | Potency [8] | outcome [14] | Potency [10] | Potency [12] | outcome [13]
active: Potency [15] 0.562 µM

NC(=O)C1=CN(C2OC(COP(=O)(O)OP(=O)(O)OC[C@H]3O[C@@H](n4cnc5c(N)ncnc54)[C@H](OP(=O)(O)O)[C@@H]3O)C(O)C2O)C=CC1 (stereo partly drawn)
5.72%: viability change [12]
active: Potency [8] 0.0053 µM
inactive: Potency [4] | Potency [5] | Potency [6] | Potency [7] | outcome [14] | Potency [15] | Potency [9] | Potency [16] | Potency [10] | Potency [12] | outcome [13]
